Compound activity (PubChem BioAssay)
The sample as a whole holds a higher share of hits than the screen did.
U2OS ROS induce = ROS inducers in U2OS cancer cells, primary screen, cell-based, H2DCF-DA fluorescence | U2OS ROS induction | ROS induction (% of piperlongumine), % at 10 µM | AID 624156, 2012 | 46,000 compounds, 2% hits; in the data active = ROS induction above about 79%, passing the limit was not always enough;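 also: 0% = DMSO vehicle median and 100% = reference compound median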
* = called active by the depositor.

How did Cc1noc(C)c1S(=O)(=O)Nc1ccc2c(c1)C(=O)N([C@H](C)CO)C[C@H](C)[C@H](CN(C)C(=O)Nc1ccc(F)cc1)O2 do in these assays?
U2OS ROS induce: 32

Results for C[C@H]1CN([C@@H](C)CO)C(=O)c2cc(NS(=O)(=O)c3ccc(Cl)cc3)ccc2O[C@@H]1CN(C)Cc1ccc(C(F)(F)F)cc1 ?
U2OS ROS induce: 81*

How did C[C@H](CO)N1C[C@H](C)[C@H](CN(C)C(=O)Nc2ccc(C(F)(F)F)cc2)Oc2ccc(NC(=O)Nc3ccc4c(c3)OCO4)cc2C1=O do in these assays?
U2OS ROS induce: 103*

Results for COCCOC(=O)N1C(=O)[C@@]2(c3ccccc31)[C@H](c1ccc(O)cc1)N1[C@H](c3ccccc3)[C@H](c3ccccc3)OC(=O)[C@H]1[C@@H]2C(N)=O ?
U2OS ROS induce: 1

Results for COc1ccc(C2=NN(S(C)(=O)=O)C(c3ccc(C)cc3)C2)cc1 (centres undefined) ?
U2OS ROS induce: 33

Results for C[C@H](CO)N1C[C@H](C)[C@H](CN(C)C(=O)Nc2ccc(F)cc2)Oc2ncc(C#Cc3ccc(C(F)(F)F)cc3)cc2C1=O ?
U2OS ROS induce: 49

How did C[C@@H]1CN([C@@H](C)CO)C(=O)c2cccc(NC(=O)Nc3ccc(C(F)(F)F)cc3)c2O[C@@H]1CN(C)Cc1ccc2c(c1)OCO2 do in these assays?
U2OS ROS induce: 63

What do the screens show for `C[C@H](CO)N1C[C@H](C)[C@@H](CN(C)Cc2ccc(C(F)(F)F)cc2)Oc2ccc(NC(=O)Cc3cn(C)c4ccccc34)cc2C1=O`?
U2OS ROS induce: 109*

Results for COc1ccc(CN(C)C[C@H]2Oc3ccc(NC(=O)Cc4cn(C)c5ccccc45)cc3C(=O)N([C@H](C)CO)C[C@@H]2C)cc1 ?
U2OS ROS induce: 185*

What do the screens show for `O=[N+]([O-])c1ccc(N2CCN(S(=O)(=O)c3ccc(F)cc3)CC2)cc1NCc1ccco1`?
U2OS ROS induce: 27

Results for COC(=O)c1ccccc1NC(=O)COc1ccc([N+](=O)[O-])c(C)c1 ?
U2OS ROS induce: 138*

Results for COc1cc(O)cc2c1C(=O)OC(C)C2 (centres undefined) ?
U2OS ROS induce: 17

Results for O=c1c2cc(NC(=S)NC3CCCCCC3)ccc2nc2n1CCCCC2 ?
U2OS ROS induce: -8

How did CC(C)OC(=O)N(C)C[C@@H]1OCc2cnnn2CCCC(=O)N([C@@H](C)CO)C[C@@H]1C do in these assays?
U2OS ROS induce: 8

What do the screens show for `Cc1cc2nc(Sc3c([N+](=O)[O-])nc(C)n3Cc3ccccc3)[nH]c2cc1C`?
U2OS ROS induce: 17

Results for O=C(c1ccccc1)N1Cc2ccccc2C[C@@]2(N=C(c3ccc(OCCCO)cc3)O[C@H]2c2ccccc2)C1=O ?
U2OS ROS induce: 67

How did N#Cc1c(C(F)(F)F)cc(-c2cccs2)nc1SCC(=O)Nc1sc2c(c1C#N)CCC2 do in these assays?
U2OS ROS induce: 13

How did C[C@H]1CN([C@@H](C)CO)C(=O)c2cc(NC(=O)Nc3ccc(F)cc3)ccc2O[C@@H]1CN(C)S(=O)(=O)c1ccc(F)cc1 do in these assays?
U2OS ROS induce: -9

How did Cc1noc(C)c1S(=O)(=O)Nc1ccc2c(c1)CC(=O)N([C@H](C)CO)C[C@@H](C)[C@@H](CN(C)C(=O)NC1CCCCC1)O2 do in these assays?
U2OS ROS induce: -14

How did CCCc1c(-c2ccccc2)nc2sc3c(c2c1N)CCCCC3 do in these assays?
U2OS ROS induce: 169*

What do the screens show for `C[C@@H]1CCCCO[C@@H](CN(C)C(=O)C2CCCCC2)[C@@H](C)CN([C@H](C)CO)C(=O)c2cc(NC(=O)CCC(F)(F)F)ccc2O1`?
U2OS ROS induce: 17

Results for COc1ccc(C#Cc2cnc3c(c2)C(=O)N([C@H](C)CO)C[C@H](C)[C@H](CN(C)Cc2cccc(C(F)(F)F)c2)O3)cc1OC ?
U2OS ROS induce: 60

How did Cc1nc(-c2ccccc2)sc1C(=O)C1C(=O)C(=O)N(CCCN2CCOCC2)C1c1ccco1 (centres undefined) do in these assays?
U2OS ROS induce: 19

How did C=CC[C@@]12N=C(c3ccc(OCCCO)cc3)O[C@@H]1c1ccccc1CN(Cc1ccccc1)C2=O do in these assays?
U2OS ROS induce: 45

Results for C[C@@H]1CN([C@H](C)CO)C(=O)c2cccc(NS(C)(=O)=O)c2O[C@@H]1CN(C)Cc1ccc(C(=O)Nc2ccccc2N)cc1 ?
U2OS ROS induce: -9

How did COc1ccc(S(=O)(=O)N(C)C[C@H]2Oc3ccc(NS(=O)(=O)c4ccc(Cl)cc4)cc3CC(=O)N([C@@H](C)CO)C[C@@H]2C)cc1 do in these assays?
U2OS ROS induce: 5
